Screens (PubChem)
Hits are enriched below; roughly 28% of the tested compounds scored in any of these assays.
CYP2C19 inhib: blockers of cytochrome P450 2C19 activity – biochemical, luminescence, ADME assay, primary screen | P33261 | CYP2C19 Supersomes, luciferin-H EGE luminescence, 30 min | inhibition, % at 5 µM | 96,000 tested, 21% active | AID 778, 2007;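 active = CYP2C19 inhibition above a set limit at 5 µM in the primary screen, cut at about 50% in these data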
Target sequence (P33261 whole entry, looked up): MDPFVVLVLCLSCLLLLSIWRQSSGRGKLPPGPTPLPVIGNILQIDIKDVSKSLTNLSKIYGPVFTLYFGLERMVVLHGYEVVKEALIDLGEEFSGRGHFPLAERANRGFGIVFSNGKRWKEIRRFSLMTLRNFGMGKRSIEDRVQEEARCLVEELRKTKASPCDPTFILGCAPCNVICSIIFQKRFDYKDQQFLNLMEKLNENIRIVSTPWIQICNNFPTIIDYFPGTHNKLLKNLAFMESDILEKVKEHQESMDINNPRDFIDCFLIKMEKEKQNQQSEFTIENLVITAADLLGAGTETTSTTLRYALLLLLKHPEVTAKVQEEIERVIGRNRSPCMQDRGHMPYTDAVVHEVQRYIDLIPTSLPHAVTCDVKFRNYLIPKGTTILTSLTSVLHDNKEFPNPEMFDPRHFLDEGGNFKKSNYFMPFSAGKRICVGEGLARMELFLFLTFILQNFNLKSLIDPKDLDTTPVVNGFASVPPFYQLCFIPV
CYP2C9 inh: blockers of cytochrome P450 2C9 activity – biochemical, luminescence, ADME assay, primary screen; 96,000 tested, 20% active; inhibition, % at 5 µM; P11712; CYP2C9 Supersomes, luciferin-H conversion;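 active = blocking of liver enzyme CYP2C9 beyond about 50% at 5 µM, limit read from the data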
CYP2C19 act: human CYP2C19 activators, primary screen, biochemical, luminescence | Cytochrome P450 2C19 (Homo sapiens), P33261 | recombinant CYP2C19, luciferin-H EGE luminescence; stronger effect = higher value; 0 = fully inhibited enzyme, 1 = untreated enzyme | activation factor at 5 µM | 96,000 tested, under 10 active | AID 1025, 2008;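 active = activation factor of at least 2 at 5 µM in the primary screen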
CYP2C9 activ: human CYP2C9 activators, primary screen, biochemical, luminescence; recombinant CYP2C9, luciferin-H conversion; stronger effect = higher value; factor 1 = untreated enzyme, 0 = blocked; 96,000 tested, 1.4% active; AID 1024, 2008; activation factor at 5 µM; Cytochrome P450 2C9 (Homo sapiens), P11712;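 active = activation factor of 2 or more for CYP2C9 at a 5 µM dose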
PTK2B oligo ant: antagonists of Pyk2 self-association, primary screen, Q293 cells, FERM NanoBiT luminescence, HTS. 99,000 tested, 0.83% active. Protein-tyrosine kinase 2-beta (Homo sapiens), Q14289. AID 1347419, 2020. stronger effect = lower value. z-score (the deposit names both 25 µM and 10 µM);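 active = Z-score of -3 or lower, scaled per plate to the spread of control and sample wells; inactive = z-score above -3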;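 also: negative z-score means lost luminescence so less FERM oligomerization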
Of the large screens only hits and unclear results are named; the others gave an inactive call.

O=S(=O)(NCc1ccccc1)c1ccc(S(=O)(=O)N(Cc2ccccn2)C2CCCC2)cc1	none (no result: CYP2C19 inhib, CYP2C9 inh, CYP2C19 act, CYP2C9 activ)
O=C(Nc1ccc(O)cc1)c1cc(S(=O)(=O)N2CCCC2)ccc1Cl	none
Cc1nnsc1C(=O)Nc1cccc(Cl)c1Cl	none (no result: CYP2C19 inhib, CYP2C9 inh, CYP2C19 act, CYP2C9 activ)
Cn1c(=O)c2c(ncn2CC(=O)N2CCN(c3cccc(Cl)c3)CC2)n(C)c1=O	none
Clc1ccccc1Cn1nnc2c(NCC3CC3)ncnc21	CYP2C19 inhib 51, CYP2C9 activ 3.4
CCCn1c(SCC(=O)Nc2ccccc2Oc2ccccc2)n[nH]c1=O	CYP2C19 inhib 81, CYP2C9 inh 74
CCOc1ccc(S(=O)(=O)Nc2ccc(S(=O)(=O)N3CCOCC3)cc2)cc1	CYP2C9 inh 60
COC(=O)c1cccc(C(=O)Nc2ccc(C)cc2Br)n1	CYP2C9 inh 54
Cc1ccc(-n2c(C)cc(C3N=C(N)Nc4nc5ccccc5n43)c2C)c(C)c1 (stereo not drawn)	CYP2C19 inhib 61, CYP2C9 inh 77
Cn1c(CNc2ccc(Cl)cc2)nnc1SCCN1CCCCC1	none (no result: CYP2C19 inhib, CYP2C9 inh, CYP2C19 act, CYP2C9 activ)
CC(C)(C)OC(=O)NC(CCCCNC=O)C(=O)O (stereo not drawn)	none
O=S(=O)(c1ccc(S(=O)(=O)N2CCN(Cc3ccccc3)CC2)cc1)N1CCOCC1	none (no result: PTK2B oligo ant)
Nc1nc(NC(=O)c2cccc(S(=O)(=O)N3CCCCCC3)c2)nc(-c2ccccc2)n1	none
CC1=C(C(N)=O)C(c2ccncc2)n2nc(-c3ccccc3Cl)nc2N1 (stereo not drawn)	none (no result: PTK2B oligo ant)
CC1CC(C)CN(C(=O)c2ccc3c(c2)N(Cc2ccccc2)CCS3)C1 (stereo not drawn)	none (no result: PTK2B oligo ant)
CSc1nc(Sc2ccc(Cl)cc2)c2ccccc2n1	none
COC(=O)C1=C(C)N(C)C(C)=C(C(=O)OC)C1c1ccccn1	CYP2C9 inh 82
O=C(C1CCN(S(=O)(=O)c2ccc(F)cc2)CC1)N1CCOCC1	none
O=C(COC(=O)c1ccc[nH]c1=O)NC1CCCC1	none
Cc1sc2nc(CN(C(=O)NC3CCCCC3)C3CCCC3)[nH]c(=O)c2c1C	none (no result: CYP2C19 inhib, CYP2C9 inh, CYP2C19 act, CYP2C9 activ)
COc1ccc(N2CC(=O)N(c3ccc(OC)c(OC)c3)CC2=O)cc1OC	none
O=C(COC(=O)c1ccccc1F)c1ccc(-n2nncc2-c2ccco2)cc1	none
COc1ccc(-n2nc(C(=O)NCC(=O)NCC3CCCO3)c3ccccc3c2=O)cc1 (stereo not drawn)	CYP2C9 inh 63.4
CN(C)c1ccc(C(c2nnnn2C(C)(C)C)N2CCc3ccccc3C2)cc1 (stereo not drawn)	CYP2C19 inhib 58 (no result: PTK2B oligo ant)
O=S(=O)(Nc1ccc2c(c1)nc1n2CCN(Cc2ccccc2)C1)c1ccc(Cl)cc1	CYP2C19 inhib 88, CYP2C9 inh 98
N#C/C(=C\c1cn(-c2ccccc2)nc1-c1cccnc1)c1nnc2n1CCCCC2	CYP2C19 inhib 58.9, CYP2C9 inh 93.3
O=C(Nc1ccc(S(=O)(=O)NCCc2ccccc2)cc1)c1ccco1	CYP2C19 inhib 58.8, CYP2C9 inh 95.0
COc1ccc2[nH]c(=O)c(CN(Cc3ccco3)Cc3nnnn3Cc3ccccc3)cc2c1	none
CCOC(=O)CSc1nc(N)c(C#N)c(-c2ccc(OC)cc2)c1C#N	CYP2C19 inhib 60
O=C(NCCCn1ccnc1)Nc1cccc2ccccc12	none (no result: CYP2C19 inhib, CYP2C9 inh, CYP2C19 act, CYP2C9 activ)
CCOC(=O)c1cc(S(=O)(=O)NC2CCN(C(=O)OCC)CC2)cn1C	CYP2C9 inh 56.8
CC(C)CNC(=O)c1ccc(COc2ccc(Cl)cc2Cl)o1	CYP2C9 inh 76
Cc1cc(C(=O)CSc2nc3ccccc3[nH]2)c(C)n1C	CYP2C19 inhib 87, CYP2C9 inh 60
Cn1c(=O)cc(SCC(=O)Nc2ccc3c(c2)OCO3)c2ccccc21	none
CCCN1CCC(NC(=O)Nc2ccccc2C(=O)OC)CC1	none
Cc1cc(C)nc(-n2nc(C)cc2NC(=O)CNCc2ccccc2)n1	CYP2C9 inh 61
CCOC(=O)N1CCN(S(=O)(=O)c2cc(Br)cnc2N)CC1	CYP2C19 inhib 95, CYP2C9 inh 94
CCCCn1c(SCc2cc(=O)n3ccsc3n2)nc2cc(C(=O)OC)ccc2c1=O	none (no result: PTK2B oligo ant)
O=C1CCCC2=C1C(Cc1ccccc1)C1=C(CCCC1=O)O2	CYP2C19 inhib 82
O=C(OCc1ccc(Cl)cc1)c1ccccc1C(=O)c1ccccc1	CYP2C19 inhib 72.1
N/C(Cc1cccs1)=N\OC(=O)COc1ccc(Cl)cc1Cl	none
COc1cc(NC(=O)COc2cccc(OC)c2)cc(OC)c1	CYP2C19 inhib 87.8
CCOC(=O)N1CCN(S(=O)(=O)c2cc(Cl)c(OC)cc2Cl)CC1	none (no result: CYP2C19 inhib, CYP2C9 inh, CYP2C19 act, CYP2C9 activ)
CCOC(=O)c1ccc(N2CSC3=C(C#N)C(c4cccs4)CC(=O)N3C2)cc1 (stereo not drawn)	CYP2C19 inhib 90.3, CYP2C9 inh 94.4 (no result: PTK2B oligo ant)
Cc1cccc2nc(CSc3nnnn3-c3ccccc3)cn12	CYP2C19 inhib 84.2
COCCCN(C(=O)c1ccco1)c1nc(-c2cc(OC)ccc2OC)cs1	CYP2C9 inh 76
Cn1c(CNC(=O)Nc2ccccc2Cl)nnc1SCc1ccccc1	CYP2C19 inhib 64
CCN1C/C(=C\c2cccc(C)c2)c2nc3ccccc3c(C(=O)O)c2C1	none (no result: PTK2B oligo ant)
COc1ccc(F)cc1S(=O)(=O)N1CCCC(C)C1 (stereo not drawn)	CYP2C19 inhib 66.7
CN(CC(=O)NCCC1=CCCCC1)S(=O)(=O)c1ccc2c(c1)CCC(=O)N2	none (no result: PTK2B oligo ant)
CCOC(=O)c1sc(C)c(C(=O)NCC(C)(C)CN(C)C)c1N	none
CSc1cccc(NS(=O)(=O)c2ccc(F)cc2)c1	CYP2C19 inhib 96, CYP2C9 inh 91
CN(C)c1cccc(C(=O)OCC(=O)NCc2ccco2)c1	none (no result: CYP2C19 inhib, CYP2C9 inh, CYP2C19 act, CYP2C9 activ)
CCN(c1ccccc1)S(=O)(=O)c1ccc(Oc2ccc(-n3ccnc3)cc2)nc1	none (no result: CYP2C19 inhib, CYP2C9 inh, CYP2C19 act, CYP2C9 activ)
Cc1ccc(-c2cc(N)n(Cc3ccc(Cl)cc3)n2)cc1	CYP2C19 inhib 83.2, CYP2C9 inh 61.9
CCC(=O)Nc1ccc2oc(-c3ccccc3Br)nc2c1	none
CN(C)S(=O)(=O)N(CC(=O)Nc1ccccc1C(F)(F)F)c1ccccc1	CYP2C19 inhib 88 (no result: PTK2B oligo ant)
O=C(COc1ccc(Cl)cc1)NCc1nnc(SCC(=O)NCCc2ccccc2)o1	none
O=C(c1cnccn1)N1CCN(C/C=C/c2ccccc2)CC1	none
c1csc(CN2CCOCC2)c1	CYP2C19 inhib 93.7, CYP2C9 inh 100.3
CCCCC1C(C#N)=C(C)NC2=C1C(=O)CC(C)(C)C2 (stereo not drawn)	CYP2C19 inhib 90, CYP2C9 inh 86
O=C(Cn1nnc(-c2ccc(Cl)cc2)n1)NCCC1=CCCCC1	CYP2C19 inhib 52.5
COCCNC(=O)COc1ccc(Br)cc1Cl	none
CCOC(=O)N1CCC2(CC1)C(C#N)=C(N)Oc1c2c(C)nn1-c1cccc(Cl)c1	CYP2C9 inh 71.8
